Source: the supplement of paper PMC8975748
Counter-ions that a name gives are not always drawn.

System: Saccharomyces cerevisiae BY4741 SeMeCo community
Assay: z-score of subpopulation abundance vs DMSO median, subpopulation auxotrophic for LM; higher = larger share of this subpopulation than in DMSO controls
Conditions: 10 µM; 24 h; SM minimal medium; subpopulation (auxotrophy): LM
Method in brief: (§1)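 Automated confocal microscopy of paraformaldehyde-fixed cells was used to follow a Saccharomyces cerevisiae BY4741 community carrying four plasmids, each restoring one auxotrophy and encoding a distinct fluorescent protein. The community was pre-grown overnight to OD600 1.0, diluted to 0.3, and added at 70 µl to 384-well plates acoustically predosed with library drugs (10 µM final) for 24 h of growth in minimal SM medium. Single-auxotroph fluorescent strains set thresholds and autofluorescence correction, and each subpopulation's abundance was scored as a z-score against the vehicle-well median.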

| Compound | z-score of subpopulation abundance |
| --- | --- |
| O=C(O)Cc1ccccc1Nc1c(Cl)cccc1Cl [Diclofenac Diethylamine] | -0.51 |
| Clc1ccccc1C(c1ccccc1)(c1ccccc1)n1ccnc1 [Clotrimazole] | 1.9 |
| C[C@@H](O)[C@H]1C(=O)N2C(C(=O)OCOC(=O)C(C)(C)C)=C(SC3CN(C4=NCCS4)C3)[C@H](C)[C@H]12 [Tebipenem Pivoxil] | 0.18 |
| COC(=O)C1=C(C)NC(C)=C(C(=O)OCC(C)C)C1c1ccccc1[N+](=O)[O-] (stereo not given) [Nisoldipine] | 1.4 |
| NC(=O)Cc1cccc(C(=O)c2ccccc2)c1N [Nepafenac] | 1.58 |
| CN(C)C[C@@H]1CCn2cc(c3ccccc32)C2=C(C(=O)NC2=O)c2cn(c3ccccc23)CCO1 | 0.82 |
| Cc1ccc(-c2ncc(Cl)cc2-c2ccc(S(C)(=O)=O)cc2)cn1 [Etoricoxib] | 0.07 |
| CN(C)CCCN1c2ccccc2Sc2ccccc21 [Promazine hydrochloride] | -0.08 |
| CN(C)CCn1nnnc1SCC1=C(C(=O)O)N2C(=O)[C@@H](NC(=O)Cc3csc(N)n3)[C@H]2SC1 [Cefotiam hydrochloride] | 1.06 |
| CN(C)CC(c1ccc(O)cc1)C1(O)CCCCC1 (stereo not given) [Desvenlafaxine] | -0.57 |
| Cc1ncc([N+](=O)[O-])n1CCOC(=O)c1ccccc1 [Metronidazole Benzoate] | -0.57 |
| O=C1C(CC[S+]([O-])c2ccccc2)C(=O)N(c2ccccc2)N1c1ccccc1 (racemic) [(+/-)-Sulfinpyrazone] | 0.26 |
| COc1ccccc1OCC(O)CN1CCN(CC(=O)Nc2c(C)cccc2C)CC1 (stereo not given) [Ranolazine 2HCl] | -0.74 |

System: Saccharomyces cerevisiae BY4741 SeMeCo community
Assay: z-score of subpopulation abundance vs DMSO median, subpopulation auxotrophic for HM; higher = larger share of this subpopulation than in DMSO controls
Conditions: 10 µM; 24 h; SM minimal medium; subpopulation (auxotrophy): HM
Method in brief: as §1

| Compound | z-score of subpopulation abundance |
| --- | --- |
| CCCCCOc1ccc(-c2ccc(-c3ccc(C(=O)N[C@H]4C[C@@H](O)[C@@H](O)NC(=O)[C@@H]5[C@@H](O)[C@@H](C)CN5C(=O)[C@H]([C@@H](C)O)NC(=O)[C@H]([C@H](O)[C@@H](O)c5ccc(O)cc5)NC(=O)[C@@H]5C[C@@H](O)CN5C(=O)[C@H]([C@@H](C)O)NC4=O)cc3)cc2)cc1 | 0.97 |
| Cc1ccnc(NS(=O)(=O)c2ccc(N)cc2)n1 [Sulfamerazine] | 2 |
| O=C(O)c1cc(-c2ccc(F)cc2F)ccc1O [Diflunisal] | -1.55 |
| COC1C(O)CC(=O)OC(C)CC=CC=CC(OC2CCC(N(C)C)C(C)O2)C(C)CC(CC=O)C1OC1OC(C)C(OC2CC(C)(O)C(O)C(C)O2)C(N(C)C)C1O (stereo not given) [Spiramycin] | -0.27 |
| CC(C)(O/N=C(\C(=O)N[C@@H]1C(=O)N2C(C(=O)[O-])=C(C[n+]3ccccc3)CS[C@H]12)c1csc(N)n1)C(=O)O [Ceftazidime] | -0.26 |
| C[C@@H]1C/C=C/C=C/C=C/C=C/[C@H](O[C@@H]2O[C@H](C)[C@@H](O)[C@H](N)[C@@H]2O)C[C@@H]2O[C@](O)(C[C@@H](O)C[C@H]3O[C@@H]3/C=C/C(=O)O1)C[C@H](O)[C@H]2C(=O)O [Natamycin] | 8.62 |
| COCCCN1CCC(NC(=O)c2cc(Cl)c(N)c3c2OCC3)CC1 [Prucalopride] | 0.24 |
| CCOc1cc(NC(C)=O)ccc1C(=O)OC [Ethopabate] | -0.11 |
| CCCSc1ccc2[nH]c(NC(=O)OC)nc2c1 [Albendazole] | 0.37 |
| CN(C)CCN1C(=O)c2cccc3cc(N)cc(c23)C1=O [Amonafide] | -0.01 |
| COc1ccnc(C[S+]([O-])c2nc3cc(OC(F)F)ccc3[nH]2)c1OC (stereo not given) [Pantoprazole sodium] | 0.29 |
| CCOC(=O)C1=C(COCCN)NC(C)=C(C(=O)OC)C1c1ccccc1Cl (stereo not given) [Amlodipine Besylate] | 4.12 |
| CC(C)(C)C(=O)C(Oc1ccc(Cl)cc1)n1ccnc1 (stereo not given) [Climbazole] | 9.21 |
| COc1cc(N)c(Cl)cc1C(=O)NC1CCN(CCCOc2ccc(F)cc2)CC1OC (stereo not given) [Cisapride] | -1.22 |
| O=C1CCc2cc(OCCCCc3nnnn3C3CCCCC3)ccc2N1 [Cilostazol] | -0.41 |
| O=c1ccn(C2CC(O)C(CO)O2)c(=O)[nH]1 (stereo not given) [2-deoxyuridine] | 0.04 |

| Compound | z-score of subpopulation abundance |
| --- | --- |
| NC12CC3CC(CC(C3)C1)C2 [Amantadine HCl] | -0.31 |
| CO/N=C(\C(=O)N[C@@H]1C(=O)N2C(C(=O)OCOC(=O)C(C)(C)C)=C(/C=C\c3scnc3C)CS[C@H]12)c1csc(N)n1 [Cefditoren Pivoxil] | 1.45 |
| O=C1c2cccc3c2[C@H](CCC3)CN1[C@@H]1CN2CCC1CC2 [Palonosetron HCl] | -0.69 |
| CCCOc1ccc2[nH]c(NC(=O)OC)nc2c1 [Oxibendazole] | 0.95 |
| C[C@]12CC[C@@H]3c4ccc(O)cc4CC[C@H]3[C@@H]1CC[C@@H]2OC(=O)CCC1CCCC1 [Estradiol Cypionate] | -0.34 |
| COc1ccc2c(c1)c(CC(=O)O)c(C)n2C(=O)c1ccc(Cl)cc1 [Indomethacin] | -1.04 |
| Clc1ccccc1C(c1ccccc1)(c1ccccc1)n1ccnc1 [Clotrimazole] | 6.05 |
| NC(=O)Cc1cccc(C(=O)c2ccccc2)c1N [Nepafenac] | 0.5 |
| CN1C2CCCC1CC(NC(=O)c1nn(C)c3ccccc13)C2 (stereo not given) [Granisetron] | 0.6 |
| CN(C)C[C@@H]1CCn2cc(c3ccccc32)C2=C(C(=O)NC2=O)c2cn(c3ccccc23)CCO1 | 0.28 |
| Cc1ccc(-c2ncc(Cl)cc2-c2ccc(S(C)(=O)=O)cc2)cn1 [Etoricoxib] | -0.1 |
| Cc1ccc(Sc2ccccc2N2CCNCC2)c(C)c1 | -0.62 |
| CN(C)CCCN1c2ccccc2Sc2ccccc21 [Promazine hydrochloride] | -0.18 |
| Cc1ncc([N+](=O)[O-])n1CCOC(=O)c1ccccc1 [Metronidazole Benzoate] | 0.12 |
| O=C1C(CC[S+]([O-])c2ccccc2)C(=O)N(c2ccccc2)N1c1ccccc1 (racemic) [(+/-)-Sulfinpyrazone] | 0.14 |
| COc1ccccc1OCC(O)CN1CCN(CC(=O)Nc2c(C)cccc2C)CC1 (stereo not given) [Ranolazine 2HCl] | -0.18 |
